Assay results reported in the OligoGym collection.

The sequences below were run against MOGAT1 (assay: pooled miR-30 sensor sort-seq; sequence = guide strand). Conditions: shRNA.
Further: reference of the scale not given here.

Row | Sequence | sensor-assay potency score (higher = more potent)
1 | TTACCATGTAGGACACACTTTT | -0.495
2 | TTGTACTGAAAAACTCCCCTGG | 0.595
3 | TATAGGTCTGATGTAACTCCTC | -0.267
4 | TTTCTTGGAAACTGAAACCAGC | -0.444
5 | TTTAACAAATCCTTTCCGCTGG | -0.0523
6 | TTCTGAACAGTTCTAATCCATG | -1.47
7 | TTCTAATCCATGATCCTTCAGG | -0.32
8 | ATGAATTGGAAAATAGTCCTTA | 0.9
9 | TTGATCCAGCTGGATCTCCTGC | -0.998
10 | TAGGACACACTTTTCTTGGAAA | -0.902
11 | TATAGTTGTGACTTGGATCCAA | 0.757
12 | TAACTCCTCAATCTGCTCCTGG | -0.332

What follows are sequences tested against MON2 in the same assay as above. Conditions: shRNA.

Row | Sequence | sensor-assay potency score (higher = more potent)
13 | TTGAATAGAGAGATTATCTGGA | 0.727
14 | TTGGACATCTCCTTTAACGGGT | -0.305
15 | TAGTGTTGAAGATCCTTGCTAC | 0.514
16 | TAAACTAATATTGAGTTCTTGG | -0.234
17 | TTCTTCAAGACTATTCTCCATT | -0.51
18 | AAAAACAACAGTAACAACTTGT | 0.77
19 | TTGTTCTATAATATCTCTGTGT | -0.519
